# This excerpt belongs to a sample that is enriched for hits.
# TbPYK inhibitor = blocks Trypanosoma brucei pyruvate kinase. AID 624173. Q57TT1. 0.12% of 410,000 active. Potency, µM (series often up to 76.8 µM), without a hit: at the top dose activity, negative = inhibition, hits mostly inhibitors. TbPYK enzyme, Kinase-Glo Plus ATP luminescence, 45 min; also: potency is read from the fitted curve at half-maximal effect; % is scaled to controls: 0 for no effect and ±100 for the full control effect; nearly all actives have a fitted effect of over 50% in size
#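 Readout: single end-point luminescence (Kinase-Glo Plus, 10 min). Reaction conditions were TbPYK/substrate plus 130 uM ADP, 45 min at RT, pH 7.2 TEA buffer. No-enzyme wells served as controls, and data were normalized before concentration-response fitting.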
# Giardia FBPA inh = inhibitors of Giardia lamblia fructose-1,6-bisphosphate aldolase. purified Giardia FBPA. Potency, µM (highest dose often 59.6 µM), inactives show at the highest dose activity, negative = inhibition, actives largely listed as inhibitors. 0.71% of 290,000 active; also: potency is read from the fitted curve at half-maximal effect; % is scaled to controls: 0 for no effect and ±100 for the full control effect; nearly all actives have a fitted effect of over 55% in size
# Target sequence (A8B2U2 whole entry, looked up): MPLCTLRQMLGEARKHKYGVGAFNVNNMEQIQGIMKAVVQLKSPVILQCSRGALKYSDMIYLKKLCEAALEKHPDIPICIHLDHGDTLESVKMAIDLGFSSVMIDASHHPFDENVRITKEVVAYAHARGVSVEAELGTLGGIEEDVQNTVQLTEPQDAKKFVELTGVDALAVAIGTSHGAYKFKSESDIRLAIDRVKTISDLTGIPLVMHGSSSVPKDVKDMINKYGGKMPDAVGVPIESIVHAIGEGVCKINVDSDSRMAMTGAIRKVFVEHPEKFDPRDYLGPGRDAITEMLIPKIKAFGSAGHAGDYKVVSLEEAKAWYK
#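 Giardia FBPA (40 nM reagent) was preincubated 10 min at RT with compound (up to 57.5 uM final), then substrate plus GAPDH/TPI/NAD/arsenate coupling system with diaphorase/resazurin was added; resorufin fluorescence (525/598 nm) was read after 20 min.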
# CHX counter = affects cycloheximide protein synthesis inhibition readout, counter-screen | cell reporter, cycloheximide protein synthesis inhibition counterscreen | max response, % | 12% of 300,000 active | AID 2314; in the data active = max response mostly above about 13%, no sharp cut-off; inactive = mostly below about 14%; also: read at 38.3 µM for the half of the compounds with a filed dose; 0% is about no effect
# LmPK inhibitor = LmPK (Leishmania mexicana) enzyme inhibition | purified LmPK, Kinase-Glo ATP luminescence, 1 h | Potency, µM (top dose mostly 57.5 µM), without a hit: at the highest dose activity change, negative = inhibition, hits mostly inhibitors | 0.37% of 290,000 active | AID 1721; also: potency is read from the fitted curve at half-maximal effect; % is scaled to controls: 0 for no effect and ±100 for the full control effect
#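 In 50 mM imidazole pH 7.2 with 7 mM MgCl2, LmPK (0.1 nM) turned over PEP (0.5 mM) and ADP (0.1 mM) for 1 h at room temperature. Luciferase read-out of ATP.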
# Shiga toxin inh = inhibitors of Shiga toxin in Vero cells. Vero cells, Shiga toxin protein synthesis inhibition reporter. inhibition, % at 38.7 µM. 9.2% of 290,000 active; in the data active = inhibition mostly above about 28%, no sharp cut-off; inactive = mostly below about 43%; also: 0% is about no effect
# RE007 growth inh = less growth of the S. pombe RE007 Vpr strain; S. pombe RE007 Vpr strain, BacTiter-Glo ATP luminescence, 24 h; 0.21% of 360,000 active; Potency, µM (highest dose often 92.2 µM), for the others: at the highest dose activity change, negative = less growth, actives largely listed as inhibitors; active = well fitted falling curve with a large enough effect; inconclusive = small, poorly fitted or top-dose-only effect; inactive = no such curve, though single readings can be large or run the other way; also: potency is read from the fitted curve at half-maximal effect; % is scaled to controls: 0 for no effect and ±100 for the full control effect; nearly all actives have a fitted effect of over 50% in size
#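 Fission yeast strain RE007, carrying one chromosomally integrated HIV-1 vpr copy, was seeded at OD 0.01 in PMG+AL medium with 23 nL pinned compound. After 24 h at 30 °C and 99% humidity, viability was read by BacTiter-Glo luminescence.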
# * hit, by the source's call; ? = inconclusive; / = not tested or not shown; + = active, no number; [ ] = dose if it differs, or a comment. Unless noted, calls follow the shape of the dose curve; as a rule, active = well fitted curve in the direction sought with a large enough effect; inconclusive = small, poorly fitted or top-dose-only effect, or another doubt; inactive = no such curve, though single readings can be large; an effect the other way counts as inactive or inconclusive.
SMILES,TbPYK inhibitor,Giardia FBPA inh,CHX counter,LmPK inhibitor,Shiga toxin inh,RE007 growth inh
Brc1ccccc1-n1nnc(-c2cccnc2)n1,-1.0%,-6.1%,29.3*,-7.2%,32.7,-0.2%
O=C(O)c1cccc2cccnc12,-2.0%,-20.5%,-5.4,-1.6%,-23.6,4.5%
Brc1ccccc1OCCOc1cccc2cccnc12,-10.9%,-4.8%,16.4*,1.6%,68.0*,7.8%
COC(=O)NC(/C=C/c1ccccc1)C(C(C)=O)C(=O)OC (centres undefined),/,-1.7%,/,/,/,/
CCOc1ccc(C(=O)Nc2cc(-c3nc4cc(OC)ccc4o3)ccc2C)cc1[N+](=O)[O-],-7.3%,/,/,/,/,/
Cn1cnnc1SCc1ccc(C(=O)O)cc1,-15.3%,9.5%,-5.1,-7.8%,-18.1,38.3%
CCOc1ccc(C(=O)N2CCCCC2CCN2CCOCC2)cc1 (centres undefined),-10.4%,/,/,/,/,/
Fc1ccc(-n2nnc(-c3ccccc3Br)n2)cc1,-3.5%,-16.0%,2.9,-8.7%,-2.1,10.8%
CCc1ccc(CC2S/C(=C(\C#N)C(C)=O)NC2=O)cc1 (centres undefined),1.7%,0.7%,9.8,1.1%,37.3,9.9%
O=C(Nc1ccccc1)OC1CC2CC1C1CCCC21 (centres undefined),-12.5%,-7.1%,51.5*,3.9%,93.8*,2.4%
CCCCn1c(-c2ccccc2)cnc1SCC(=O)NCCc1ccc(OC)c(OC)c1,-3.2%,0.9%,20.5*,9.6%,131.8*,6.6%
O=C(c1cccs1)N1N=C(c2ccccc2)CC1c1ccccc1 (centres undefined),-0.2%,1.4%,0.8,1.1%,-4.9,10.8%
CC(=O)O/N=C(\N)c1ccc(-c2csnn2)cc1,-1.5%,1.9%,33.8*,1.1%,64.7*,8.2%
Cc1nn2c(C)c(C(=O)N3CCN(c4ccccc4)CC3)cnc2c1-c1ccccc1,-7.8%,/,/,/,/,/
O=[N+]([O-])c1ccc(Oc2ccc(-c3cnc4ccccc4n3)cc2[N+](=O)[O-])cc1,3.2%,0.1%,21.0*,2.0%,39.9*,6.7%
COc1cccc(NC(=O)C2CCC(CNS(=O)(=O)c3csc(C(N)=O)c3)CC2)c1 (centres undefined),5.0%,/,/,/,/,/
COc1ccc(CC(=O)NNC(=S)NC(=O)c2cccnc2)cc1,-4.5%,?,1.8,1.4%,1.7,3.4%
O=C(COC(=O)/C=C/c1ccc2c(c1)OCO2)NCc1ccccc1,-2.8%,/,/,/,/,-11.6%
N/C(=N\OC(=O)c1ccc2c(c1)OCO2)c1cccc(Br)c1,-29.7%,-7.2%,30.4*,12.6µM*,86.8*,-23.7%
O=C(NCCc1c[nH]c2ccccc12)c1ccccc1,2.1%,-5.0%,38.8*,-1.3%,93.6*,-8.2%
N#C/C(=N\Nc1ccc([N+](=O)[O-])cc1)C(N)=S,-26.7%,?,41.0*,?,88.0*,-9.9%
O=C(Nc1ccc(Cl)c(Cl)c1)N1CCCCCC1,1.3%,-2.7%,51.4*,-2.7%,89.7*,0.3%
CCc1cc2cc(C(=O)Nc3ccc(F)cc3)sc2s1,0.2%,-4.4%,30.2*,-2.7%,76.3*,-6.0%
CC(C)CCNC(=O)c1ccc2c(c1)nc1n2CCCCC1,0.8%,/,/,/,/,/
Cn1c(=O)c2c(-c3ccccc3)n3c(c2n(C)c1=O)C(c1ccccc1[N+](=O)[O-])Nc1ccccc1-3 (centres undefined),-5.2%,/,/,/,/,/
SMILES,TbPYK inhibitor,Giardia FBPA inh,CHX counter,LmPK inhibitor,Shiga toxin inh,RE007 growth inh
Cc1cc(C(=O)Cn2nnc3ccccc3c2=O)c(C)n1-c1c(C)n(C)n(-c2ccccc2)c1=O,-8.9%,3.6%,-1.8,3.8%,-12.2,-13.6%
CCOC(=O)c1c(N)sc(-c2ccccc2)c1C,-26.4%,2.4%,33.6*,6.1%,68.0*,-20.9%
Cc1cc(NC(=O)c2ccc(NC(=O)C3CC3)cc2)no1,-10.6%,10.8%,29.8*,1.7%,61.4*,0.1%
CC(C)CCNC(=O)C(=O)NC1CCCC1,-2.5%,6.4%,10.6*,1.4%,37.5*,0.9%
Cc1ccc(NC(=O)CSc2ccccc2NC(=O)c2ccccc2)cc1Cl,16.6%,0.4%,33.8*,1.1%,17.9,-4.4%
COC(=O)c1cc2sc(C)cc2n1Cc1nc(-c2cccc(Br)c2)oc1C,-4.7%,/,/,/,/,/
Cc1c(Cl)cccc1NC(=O)N1CCC(CN2CCCC2)CC1,1.4%,/,/,/,/,/
C=CCN(Cc1nc(-c2ccccc2)no1)C(=O)c1ccc2c(c1)OCO2,-5.6%,5.3%,-1.7,-3.9%,-13.0,16.5%
CCCCCCCCCCCCCCCC[N+](C)(C)CCl,-9.8%,/,/,/,/,22.4µM*
CCc1cccc(NC(=O)CSC2=NS(=O)(=O)c3ccccc32)c1,?,10.3%,-2.6,15.8µM*,-8.2,2.0%
Cc1ccc2nc(N/N=C/c3ccccc3F)nc(-c3ccccc3)c2c1,2.7%,-0.6%,-2.9,-2.3%,9.2,2.6%
COc1ccc(-c2cn3nc(N4CCCC(C(=O)NCc5ccccc5OC)C4)sc3n2)cc1 (centres undefined),3.0%[15.4 µM],/,/,/,/,/
COc1ccc(-c2cn3c(C)c(C(=O)N4CCc5ccccc5C4)sc3n2)cc1,-3.4%,4.4%,-4.6,-2.0%,-2.6,-6.9%
COc1cc(/C=N/N=C2/NC(=O)C(CC(=O)O)S2)ccc1OCc1ccc(Cl)cc1 (centres undefined),17.8µM*,6.9%,20.1*,?,38.5,-1.7%
CCC1(c2cnc[nH]2)Cc2ccccc2C1,-9.4%,/,/,/,/,/
O=C(NCc1ccc(Cl)cc1)c1ccc2ccccc2n1,2.6%,-3.6%,19.8*,1.0%,62.7,-5.1%
NC(=O)C(=CNc1nc(-c2ccc(Cl)c(Cl)c2)cs1)C(N)=O,/,17.7µM*,3.7,-9.5%,8.3,/
O=C(Nc1ccc(Br)cc1)c1ccccc1Br,-3.3%,-1.6%,55.3*,-1.4%,89.8*,?
O=C(Nc1cc2c(cc1Cl)OCCCO2)c1ccccc1,-9.1%,-6.8%,31.4*,8.3%,98.9*,?
CCOCCCNC1=C(Cl)C(=O)c2ccccc2C1=O,?,-23.9%,36.0*,?,72.0*,?
Oc1ccc(Cl)cc1C1=NNC(c2cc(Br)cc3c2OCOC3)C1 (centres undefined),-5.7%,5.2%,13.7,-6.4%,-3.9,16.9%
CCC1(c2ccc(O)cc2)NC(=O)NC1=O (centres undefined),/,0.4%,-6.7,/,-11.1,/
CCc1ccc(-c2ccc(SCC(=O)Nc3nnc(C)s3)nn2)cc1,2.7%,0.4%,20.8,-0.6%,79.7*,-4.5%
Cc1ccccc1NC(=O)c1cc(C(=O)c2cc(Cl)ccc2O)cn(-c2ccccc2C)c1=O,-11.2%,-4.5%,39.2*,2.7%,46.1*,-2.4%
Clc1ccc(OCc2cc(-c3ccccc3)no2)cc1Cl,5.8%,-1.0%,44.6*,1.4%,+,9.0%
Cc1cc(C(=O)Cn2nc(C(=O)O)c3ccccc3c2=O)c(C)n1-c1ccc(OC(F)F)cc1,-6.3%,-2.0%,3.6,-2.8%,19.0,5.5%

# Assay outcomes as filed in PubChem BioAssay.
